Test results published in ChEMBL document CHEMBL1857833, “Screening and optimization of specific chemical series against human African Trypanosomiasis (HAT)”.
“And” between values parts separate entries of the source, which are not always exact repeats. Equal entries are not always repeated. Hit rate of the full screen: of about 4,400 compounds, about 390 (8.9%) showed an effect of 50% or more. Only a selection was taken, and strong results are over-represented in it overall.

The compounds below were run on Trypanosoma brucei (assay: DNDI: Inhibition of Human African Trypanosomiasis, SBRI 427, in vitro at 2 ug.mL-1).
Format: functional
For Cc1cc(Oc2ccc(/C(=N/O)NCc3ccncc3)cn2)cc(C(C)C)c1, the “% inhibition” value was 3%.
C=CCN1CCN(/C(=N\O)c2cccnc2Oc2ccc(Cl)cc2)CC1 was tested, and the “% inhibition” value was 7%.
For O/N=C(/c1cccnc1Oc1ccccc1OCc1ccccc1)N1CCOCC1, the “% inhibition” value was -16%.
In the case of C=CCc1ccc(Oc2ccc(/C(=N/O)NCc3ccncc3)cn2)c(OC)c1, the “% inhibition” value is reported as 80%.
In the case of COc1ccc(CNCc2coc(-c3cccs3)n2)cc1OC, the “% inhibition” value is reported as -8%.
With O/N=C(/c1ccnc(Oc2ccc(F)c(Cl)c2)c1)N1CCN(c2ccc(F)cc2)CC1 the “% inhibition” value was 34%.
COc1cccc(-c2nc(CN3CCCCCCC3)co2)c1 was tested, and the “% inhibition” value was 31%.
For O/N=C(/c1ccc(Oc2cccc3cccnc23)nc1)N1CCC2CCCCC2C1 (configuration not stated), the “% inhibition” value was 58%.
With Clc1ccccc1-c1nc(CNC2CCN(Cc3ccccc3)CC2)co1 the “% inhibition” value was 20%.
N/C(=N\O)c1ccc(Oc2cccc3c2CCCC3)nc1 was tested, and the “% inhibition” value was 19%.
In the case of COc1ccc(Oc2ncccc2/C(=N/O)NCc2cccc(OC)c2)cc1, the “% inhibition” value is reported as -6%.
With COCCN(CCOC)Cc1coc(-c2ccc(C)cc2)n1 the “% inhibition” value was 28%.
With CC(C)(C)CN/C(=N\O)c1ccnc(Oc2cccc(F)c2)c1 the “% inhibition” value was 76%.
With COCC(C)N/C(=N\O)c1ccnc(Oc2ccc(F)c(Cl)c2)c1 (configuration not stated) the “% inhibition” value was 99%.
With Fc1cccc(-c2nc(CN(Cc3ccccn3)Cc3ccccn3)co2)c1 the “% inhibition” value was 4%.
For Cc1cc(Oc2ccc(/C(=N/O)N3CCCCCC3)cn2)cc(C(C)C)c1, the “% inhibition” value was 21%.
CCc1ccc(Oc2ncccc2/C(=N/O)NCc2ccccc2OC)cc1 was tested, and the “% inhibition” value was 99%.
For COc1ccc(CNCc2coc(-c3ccccc3Br)n2)c(OC)c1, the “% inhibition” value was -13%.
For Cc1cc(C)n(/C(=N\O)c2ccc(Oc3ccc4ccccc4c3)nc2)n1, the “% inhibition” value was 12%.
For CCN(Cc1ccccc1)Cc1coc(-c2ccc(OC)cc2)n1, the “% inhibition” value was -11%.
For CCN(CCN(C)C)Cc1coc(-c2ccc(C(C)(C)C)cc2)n1, the “% inhibition” value was 99%.
With CCOc1ccc(Oc2cc(/C(=N/O)Nc3ccccc3)ccn2)cc1 the “% inhibition” value was 24%.
CN(Cc1coc(-c2ccccc2F)n1)Cc1cccc2ccccc12 was tested, and the “% inhibition” value was -49%.
CCC(CC)N/C(=N\O)c1ccc(C)nc1Oc1ccc(C)cc1C was tested, and the “% inhibition” value was 34%.
In the case of CCOC(=O)C1CCCCN1Cc1coc(-c2ccccc2C)n1 (configuration not stated), the “% inhibition” value is reported as 1%.
Cc1ccc(/C(=N/O)N2CCCCC2)c(Oc2ccc3oc4ccccc4c3c2)n1 was tested, and the “% inhibition” value was 7%.
With COc1cccc(-c2nc(Cn3ccnc3C=O)co2)c1 the “% inhibition” value was 84%.
With Brc1ccc(-c2nc(CNCCN3CCCCC3)co2)cc1 the “% inhibition” value was 43%.
With CC1CC(C)CN(/C(=N\O)c2ccnc(Oc3ccc(F)c(Cl)c3)c2)C1 (configuration not stated) the “% inhibition” value was 16%.
For COc1ccc(-c2nc(CNCCCN3CCCCC3C)co2)cc1 (configuration not stated), the “% inhibition” value was 97%.
For Cc1ccc(/C(=N/O)NCc2cc(F)ccc2F)c(Oc2cc(Cl)ccc2Cl)n1, the “% inhibition” value was -39%.
With CN(/C(=N\O)c1ccnc(Oc2ccc(F)c(Cl)c2)c1)C1CCCCC1 the “% inhibition” value was 94%.
For Cc1cccc(-c2nc(CN3CCN(c4cc(C)nc5ccccc45)CC3)co2)c1, the “% inhibition” value was 27%.
In the case of CCN(CC)CCN(C)Cc1coc(-c2cccs2)n1, the “% inhibition” value is reported as 4%.
In the case of Cc1ccc(/C(=N/O)NCc2ccccc2)c(OCc2ccccn2)n1, the “% inhibition” value is reported as 13%.
CCOc1ccccc1-c1nc(CN2CCN(C(=O)C3CCCO3)CC2)co1 (configuration not stated) was tested, and the “% inhibition” value was 8%.
For CCCCCC(C)NCc1coc(-c2ccc(OC)cc2)n1 (configuration not stated), the “% inhibition” value was 23%.
O/N=C(/c1ccc(Oc2cccc3c2CCCC3)nc1)N1CCCCC1 was tested, and the “% inhibition” value was 31%.
In the case of CCC(C)(C)N/C(=N\O)c1ccc(C)nc1Oc1cccc(C)c1, the “% inhibition” value is reported as 19%.
O/N=C(/c1ccc(Oc2cc(Cl)ccc2Cl)nc1)N1CCC2CCCCC2C1 (configuration not stated) was tested, and the “% inhibition” value was -2%.
For O/N=C(\NCc1ccccc1)c1cccnc1Oc1ccc(-n2cncn2)cc1, the “% inhibition” value was 21%.
Fc1ccc(N2CCN(Cc3coc(-c4ccco4)n3)CC2)cc1 was tested, and the “% inhibition” value was 13%.
With Cc1ccccc1-c1nc(CNCc2ccccn2)co1 the “% inhibition” value was 15%.
For COc1ccc(-c2nc(CNCc3ccc(C(C)(C)C)cc3)co2)cc1, the “% inhibition” value was 4%.
CCOc1ccc(-c2nc(CN(C)C3CCCCC3)co2)cc1 was tested, and the “% inhibition” value was 5%.
C/C(=C\C#N)N/C(=N\O)c1ccnc(Oc2cc(C)ccc2C(C)C)c1 was tested, and the “% inhibition” value was 21%.
With c1csc(-c2nc(CNC34C[C@H]5C[C@@H](C3)C[C@@H](C4)C5)co2)c1 the “% inhibition” value was 25%.
For Cc1ccccc1-c1nc(CNC(C)C2CCCCC2)co1 (configuration not stated), the “% inhibition” value was 23%.
CCN(CC)CCNCc1coc(-c2ccccc2Cl)n1 was tested, and the “% inhibition” value was -11%.
CSc1ccc(Oc2nc(C)ccc2/C(=N/O)NCC(C)C)cc1C was tested, and the “% inhibition” value was -14%.
In the case of Clc1ccc(-c2nc(CN(Cc3ccccn3)Cc3ccccn3)co2)c(Cl)c1, the “% inhibition” value is reported as 58%.
With COc1ccc(CCN(C)Cc2coc(-c3ccc(F)cc3)n2)cc1OC the “% inhibition” value was -7%.
In the case of CC1CC(N/C(=N\O)c2cccnc2Oc2ccc(-n3cncn3)cc2)CC(C)(C)C1 (configuration not stated), the “% inhibition” value is reported as 41%.
For Cc1cn(/C(=N\O)c2cccnc2Oc2c(F)cccc2F)cn1, the “% inhibition” value was -7%.
With CCOc1ccccc1-c1nc(CN(C)c2ccc(C)cc2)co1 the “% inhibition” value was -15%.
With O/N=C(\NCCN1CCOCC1)c1cccnc1Oc1ccc2ccccc2c1 the “% inhibition” value was -10%.
In the case of Cc1ccc(Oc2nc(C)ccc2/C(=N/O)NCC(C)C)c(C)c1, the “% inhibition” value is reported as 20%.
With CC(C)C(C)NCc1coc(-c2cccc(F)c2)n1 (configuration not stated) the “% inhibition” value was 8% and 16%.
With c1csc(-c2nc(CNC3CCc4ccccc43)co2)c1 (configuration not stated) the “% inhibition” value was -11%.
With CCC(NCc1coc(-c2ccc(Br)cc2)n1)c1ccccc1 (configuration not stated) the “% inhibition” value was -22% and -13%.
CCOc1ccccc1-c1nc(Cn2cc(C)nc2C)co1 was tested, and the “% inhibition” value was 7%.
In the case of CCOc1ccccc1-c1nc(CN(CCC#N)CC2CCCO2)co1 (configuration not stated), the “% inhibition” value is reported as -20%.
With Cc1cccc(Oc2nc(C)ccc2/C(=N/O)N2Cc3ccccc3C2)c1 the “% inhibition” value was 3%.
CCN(/C(=N\O)c1cccnc1Oc1ccc2c(c1)CCCC2)C(C)C was tested, and the “% inhibition” value was 3%.
For CC1CCN(/C(=N\O)c2ccnc(Oc3ccc(F)c(F)c3)c2)CC1, the “% inhibition” value was 41%.
In the case of CC(C)(C)COc1ncccc1/C(=N/O)NCc1ccccn1, the “% inhibition” value is reported as 12%.
For Clc1ccc(-c2nc(CNCCN3CCOCC3)co2)c(Cl)c1, the “% inhibition” value was 0%.
CSc1ccccc1Oc1ncccc1/C(=N/O)NCc1c(F)cccc1F was tested, and the “% inhibition” value was 58%.
With COc1cccc(CN/C(=N\O)c2ccc(C)nc2Oc2cc(Cl)ccc2Cl)c1 the “% inhibition” value was -48%.
In the case of Cc1cc(Oc2ccc(/C(=N/O)NC3CC3)cn2)cc(C(C)C)c1, the “% inhibition” value is reported as 62%.
With CN(CCc1ccccn1)Cc1coc(-c2ccccc2Cl)n1 the “% inhibition” value was 10%.
Cc1cc(C)cc(CN/C(=N\O)c2ccc(C)nc2Oc2cc(Cl)ccc2Cl)c1 was tested, and the “% inhibition” value was 64%.
In the case of N#CCCN(Cc1coc(-c2ccc(C(F)(F)F)cc2)n1)CC1CCCO1 (configuration not stated), the “% inhibition” value is reported as -3%.
For CCN(/C(=N\O)c1ccnc(Oc2ccc(F)c(Cl)c2)c1)C(C)C, the “% inhibition” value was 14%.
In the case of Cc1ccc(/C(=N/O)NC2CC(C)CC(C)(C)C2)c(Oc2ccc(F)c(F)c2)n1 (configuration not stated), the “% inhibition” value is reported as 11%.
Cc1ccc(/C(=N/O)N2Cc3ccccc3C2)c(Oc2cccc(C(C)C)c2)n1 was tested, and the “% inhibition” value was 0%.
In the case of CCOc1ccc(-c2nc(CNC3C[C@H]4CC[C@@H]3C4)co2)cc1 (some centres not stated), the “% inhibition” value is reported as 11%.
For CC(NCc1coc(-c2cccc3ccccc23)n1)C1CCCCC1 (configuration not stated), the “% inhibition” value was 87% and 90%.
CSc1ccc(Oc2nc(C)ccc2/C(=N/O)NCc2ccccc2C)cc1 was tested, and the “% inhibition” value was 7%.
With Cc1ccc([C@@H](C)NCc2coc(-c3ccc(O)cc3)n2)cc1 the “% inhibition” value was 46%.
With Cc1ccc(/C(=N/O)N2CC(C)CC(C)C2)c(Oc2ccc3oc4ccccc4c3c2)n1 (configuration not stated) the “% inhibition” value was 11%.
For Cc1ccc(Oc2nc(C)ccc2/C(=N/O)Nc2ccccc2)c(C)c1, the “% inhibition” value was -4%.
With Clc1ccccc1-c1nc(CN(CCc2ccccc2)Cc2ccccc2)co1 the “% inhibition” value was 17%.
Brc1ccccc1-c1nc(CNC2CCCCCCCCCCC2)co1 was tested, and the “% inhibition” value was 59%.
With CCOc1ccc(-c2nc(Cn3nc(N)cc3C)co2)cc1 the “% inhibition” value was 99%.
Cc1ccc(/C(=N/O)N2CCC(N(C)C)C2)c(Oc2cccnc2)n1 (configuration not stated) was tested, and the “% inhibition” value was 7%.
O/N=C(/c1ccc(Oc2cccc(F)c2)nc1)N1CCN(c2ccccc2)CC1 was tested, and the “% inhibition” value was 2%.
With O/N=C(\NCc1ccncc1)c1ccc(Oc2ccc(Cl)cc2)nc1 the “% inhibition” value was -11%.
In the case of CCN(Cc1coc(-c2ccccc2C)n1)c1ccc2c(c1)OCO2, the “% inhibition” value is reported as 13%.
For CCN(CC)CCCNCc1coc(-c2cccc(C)c2)n1, the “% inhibition” value was 95%.
O/N=C(\NC1CCC1)c1ccc(Oc2c(F)c(F)cc(F)c2F)nc1 was tested, and the “% inhibition” value was 100%.
With FC(F)(F)Oc1ccc(-c2nc(CNCc3ccccc3OC(F)(F)F)co2)cc1 the “% inhibition” value was -17%.
In the case of Cc1cccc(Oc2nc(C)ccc2/C(=N/O)NCc2ccccc2)c1, the “% inhibition” value is reported as 6%.
COc1cccc(CN/C(=N\O)c2ccnc(Oc3cccc4cccnc34)c2)c1 was tested, and the “% inhibition” value was 35%.
With O/N=C(/c1cccnc1OCc1ccccc1F)N1CCN(c2ccc(F)cc2)CC1 the “% inhibition” value was -19%.
With COCC(C)N/C(=N\O)c1cccnc1Oc1ccccc1OCc1ccccc1 (configuration not stated) the “% inhibition” value was -7%.
O/N=C(\NCC1CCCCC1)c1cccnc1OCC(F)(F)F was tested, and the “% inhibition” value was 0%.
In the case of Cc1cccc(-c2nc(CN3CCN(c4ccc(F)cc4)CC3)co2)c1, the “% inhibition” value is reported as 18%.
c1coc(-c2nc(CNC3CCCCC3)co2)c1 was tested, and the “% inhibition” value was 6%.
In the case of CCN(/C(=N\O)c1ccc(C)nc1Oc1cccc(C(C)C)c1)C(C)C, the “% inhibition” value is reported as -4%.
CCN(CC)CCN(CC)Cc1coc(-c2cccs2)n1 was tested, and the “% inhibition” value was 1%.
In the case of CCOC(=O)C1CCCN(Cc2coc(-c3ccc(Br)cc3)n2)C1 (configuration not stated), the “% inhibition” value is reported as 0%.
COCCN/C(=N\O)c1cccnc1Oc1c(F)cccc1F was tested, and the “% inhibition” value was 65%.
For COc1ccc(CN/C(=N\O)c2cccnc2Oc2ccc(C)c3c2CCC3)cc1, the “% inhibition” value was 9%.
Cc1cccc(Oc2ncccc2/C(=N/O)N2CC(C)CC(C)C2)c1C (configuration not stated) was tested, and the “% inhibition” value was 1%.
For COc1ccc(Oc2cc(/C(=N/O)NC3CCC3)ccn2)cc1, the “% inhibition” value was 100%.
Cc1cn(/C(=N\O)c2ccc(Oc3ccc4oc5ccccc5c4c3)nc2)cn1 was tested, and the “% inhibition” value was 16%.
With CN(Cc1coc(-c2cccc(F)c2)n1)Cc1cccc2ccccc12 the “% inhibition” value was -3%.
CC1CCCCN1Cc1coc(-c2cccc3ccccc23)n1 (configuration not stated) was tested, and the “% inhibition” value was 3%.
For Cc1ccc(Oc2ncccc2/C(=N/O)NCc2ccco2)c2c1CCC2, the “% inhibition” value was -6%.
In the case of CCOc1ccccc1CN/C(=N\O)c1cccnc1Oc1ccc(CC)cc1, the “% inhibition” value is reported as 99%.
With COc1ccc(Oc2ncccc2/C(=N/O)NCc2ccccc2)cc1 the “% inhibition” value was 86%.
